# Assay results from PubChem BioAssay AID1479146 (National Center for Advancing Translational Sciences (NCATS), 2020).
# Results filed as inconclusive are left out. Where a call stands in place of a potency, no number is given. Calls of active or inactive are those of the source. Calls follow the shape of the full dose curve.
# Assay: Confirmatory qHTS for Huh7 cytotoxicity: counterscreen for inhibitors of MERS-S pseudo-typed particle cell entry
# Conditions: viability; series mostly up to 57.1 µM
SMILES,Potency,"activity change, negative = cytotoxicity"
CN(C)[C@@H](CCOc1cccc2ccccc12)c1ccccc1,inactive,–
CCN1CCN(Cc2ccc(Nc3ncc(F)c(-c4cc(F)c5nc(C)n(C(C)C)c5c4)n3)nc2)CC1,8.57 µM (active),–
CC(C)(C)NC(=O)[C@H]1CC[C@H]2[C@@H]3CC[C@H]4NC(=O)C=C[C@]4(C)[C@H]3CC[C@]12C,inactive,–
O=c1ccc2ccccc2o1,inactive,–
COc1c(OCCCN2CCOCC2)ccc2c3n(c(=NC(=O)c4cnc(N)nc4)nc12)CCN3,–,-10.8% [at 11.2 µM] (inactive)
CC(=O)N1CCN(c2ccc(OC[C@H]3CO[C@](Cn4ccnc4)(c4ccc(Cl)cc4Cl)O3)cc2)CC1,inactive,–
O=C1c2c(O)ccc(O)c2C(=O)c2c(NCCNCCO)ccc(NCCNCCO)c21,17.1 µM (active),–
Cc1cc(C(C#N)c2ccc(Cl)cc2)c(Cl)cc1NC(=O)c1cc(I)cc(I)c1O (configuration not stated),inactive,–
N=C(N)c1ccc(OCCCCCOc2ccc(C(=N)N)cc2)cc1,inactive,–
CCCCCCNC(=O)n1cc(F)c(=O)[nH]c1=O,inactive,–
CCN(CC)CCNC(=O)c1c(C)[nH]c(/C=C2\C(=O)Nc3ccc(F)cc32)c1C,27.1 µM (active),–
Nc1ccn([C@@H]2O[C@H](CO)[C@@H](O)C2(F)F)c(=O)n1,inactive,–
CN(C/C=C/c1ccccc1)Cc1cccc2ccccc12,inactive,–
CC(C)C[C@H](NC(=O)[C@H](CCc1ccccc1)NC(=O)CN1CCOCC1)C(=O)N[C@@H](Cc1ccccc1)C(=O)N[C@@H](CC(C)C)C(=O)[C@@]1(C)CO1,0.192 µM (active),–
CC[C@@H]([C@H](C)O)n1ncn(-c2ccc(N3CCN(c4ccc(OC[C@@H]5CO[C@@](Cn6cncn6)(c6ccc(F)cc6F)C5)cc4)CC3)cc2)c1=O,inactive,–
Cc1nnc2n1-c1sc(CCc3ccc(CC(C)C)cc3)cc1C(c1ccccc1Cl)=NC2C (configuration not stated),inactive,–
C[C@]12CC[C@H](O)C[C@H]1CCC1C2CC[C@]2(C)[C@@H](c3ccc(=O)oc3)C[C@H]3O[C@]132 (some centres not stated),15.2 µM (active),–
CCCCN=C(N)N=C(N)N,inactive,–
C=C(C)[C@H]1Cc2c(ccc3c2O[C@@H]2COc4cc(OC)c(OC)cc4[C@@H]2C3=O)O1,6.81 µM (active),–
O=C(Nc1ccc([N+](=O)[O-])cc1Cl)c1cc(Cl)ccc1O,3.83 µM (active),–
C=CC1(C)CC(=O)C2(O)C(C)(O1)C(OC(C)=O)C(OC(=O)CCN(C)C)C1C(C)(C)CCC(O)C12C (configuration not stated),inactive,–
Cc1nnc(C(=O)NC(C)(C)c2nc(C(=O)NCc3ccc(F)cc3)c(O)c(=O)n2C)o1,inactive,–
COc1cccc2c1C(=O)c1c(O)c3c(c(O)c1C2=O)C[C@@](O)(C(=O)CO)CC3OC1CC(N2CCOC(OC)C2)C(O)C(C)O1 (some centres not stated),0.136 µM (active),–
CCCCCCCCCCCCOCCOCCOCCOCCOCCOCCOCCOCCOCCO,inactive,–
C[n+]1c2cc(N)ccc2cc2ccc(N)cc21 (tested in a mixture with another compound),3.83 µM (active),–
C=C1c2c(Cl)ccc(O)c2C(O)=C2C(=O)[C@@]3(O)C(O)=C(C(N)=O)C(=O)[C@@H](N(C)C)[C@@H]3[C@@H](O)[C@H]12,inactive,–
c1ccc2c(c1)Sc1ccccc1N2CC1CN2CCC1CC2 (configuration not stated),30.4 µM (active),–
